Source: ChEMBL document CHEMBL3988442, “University of Dundee, Small-Polar-MMV Screening Library” (2021)

What follows are compounds tested against T1, Aspartate--tRNA(Asp/Asn) ligase (Mycobacterium tuberculosis (strain ATCC 25618 / H37Rv)) (UniProt P9WFW3) (assay: Assay for Asp RNA synthetase-1 from Mycobacterium tuberculosis). Details: 30 µM.
T1 sequence (whole entry): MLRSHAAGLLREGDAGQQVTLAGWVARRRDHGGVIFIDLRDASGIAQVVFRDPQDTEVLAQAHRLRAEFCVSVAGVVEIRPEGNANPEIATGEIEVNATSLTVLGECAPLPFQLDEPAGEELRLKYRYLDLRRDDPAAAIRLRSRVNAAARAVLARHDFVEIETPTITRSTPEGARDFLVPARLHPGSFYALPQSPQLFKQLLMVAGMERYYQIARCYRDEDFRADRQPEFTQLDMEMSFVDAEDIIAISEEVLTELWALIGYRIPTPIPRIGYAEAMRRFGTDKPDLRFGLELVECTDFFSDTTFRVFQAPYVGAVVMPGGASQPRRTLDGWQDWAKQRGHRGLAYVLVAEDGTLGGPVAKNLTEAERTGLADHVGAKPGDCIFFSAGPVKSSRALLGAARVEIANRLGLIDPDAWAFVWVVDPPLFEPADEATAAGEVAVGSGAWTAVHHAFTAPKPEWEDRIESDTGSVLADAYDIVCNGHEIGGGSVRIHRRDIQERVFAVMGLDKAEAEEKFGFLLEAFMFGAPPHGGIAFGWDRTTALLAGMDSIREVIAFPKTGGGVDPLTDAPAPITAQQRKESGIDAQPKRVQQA
Format: functional
Parameters: scale not given: direction of the effect not stated beside the values
`O=C(COCc1ccccc1Cl)N1CCCC(n2cccn2)C1` (stereo not given) showed a Percent Effect of -1.04%.
In the case of `O=C(c1cc(C2CC2)[nH]n1)N1CCN(Cc2ccsc2)CC1`, the Percent Effect is reported as -6.85%.
Work on `CCn1ccnc1-c1nc2cc(S(=O)(=O)N3CCCC3)ccc2n1C` yielded a Percent Effect of -4.2%.
In the case of `CC(C)c1ccc(C(C)NC(=O)N2CCC(n3cncn3)CC2)cc1` (stereo not given), the Percent Effect is reported as -0.885%.
For `CC(C)(C)C(=O)N1CCC2(COCc3cnc(N4CCOCC4)nc32)C1` (stereo not given), the Percent Effect was 3.22%.
`NC(=O)c1ccc(S(=O)(=O)NC2CCN(Cc3ccccc3)C2=O)cc1` (stereo not given) gave a Percent Effect of -5.17%.
In the case of `CC(=O)c1ccc(N2CCC(CO)(CCOc3ccccc3)CC2)nc1`, the Percent Effect is reported as 0.327%.
`Cc1ccoc1C(=O)N1CC[C@H]2OCC[C@@]2(COCc2ccncc2)C1` was tested, and the Percent Effect was 3.13%.
In the case of `Cc1nc(COc2ccc(CNCC3CN(C)CCO3)cc2)cs1` (stereo not given), the Percent Effect is reported as 5.51%.
`CC(C)(C)C(=O)N1CCCC1c1nc(O)cc(-c2ccccn2)n1` (stereo not given) showed a Percent Effect of -4.27%.
In the case of `COc1ccc(CN2C[C@@H]3OCCN(CC4CCCO4)[C@@H]3C2)cc1` (stereo not given in full), the Percent Effect is reported as -0.535%.
With `COc1ncccc1CNC(=O)NC1CCOc2ccccc21` (stereo not given) the Percent Effect was -1.92%.
`CCN1CC(C(=O)NC(C)(C)CC(C)(C)C)CC1=O` (stereo not given) showed a Percent Effect of 2.27%.
`O=C1CC2(CCCNC2)C(=O)N1Cc1ccc(F)cc1` (stereo not given) showed a Percent Effect of 3.3%.
In the case of `COc1cc(C)sc1C(=O)N1CCC(Nc2cccnc2)CC1`, the Percent Effect is reported as -3.37%.
Compound `O=C(O)c1nnn(Cc2cccc(C(F)(F)F)c2)c1-c1cccnc1` has a Percent Effect of -1.36%.
`Cc1nc(C)n(C2CCCN(C(=O)c3cc(C(N)=O)cs3)C2)n1` (stereo not given) was tested, and the Percent Effect was -5.92%.
`CN(Cc1nccn1CC(F)(F)F)C(=O)c1ccc(F)c(F)c1` was tested, and the Percent Effect was 2.69%.
`CC(C)(C)c1ncc2c(n1)CN(C(=O)c1ccncc1)C2` showed a Percent Effect of 2.51%.
`NCc1cn(-c2ccccc2C(=O)NCc2ccccc2)cn1` was tested, and the Percent Effect was -1.51%.
`Cc1cnn(CCCNC(=O)N2CCCCC(N3CCCC3)C2)c1` (stereo not given) showed a Percent Effect of 1.48%.
`COc1cccc(CN2CCCC3(CCN(C(=O)[C@H]4CCCO4)C3)C2)c1` (stereo not given in full) showed a Percent Effect of 2.84%.
For `c1csc(CN2CCOCC3(CCN(C4CCOCC4)C3)C2)n1` (stereo not given), the Percent Effect was 9.2%.
Work on `O=C(NC1CCCC1)N1CCCC(c2nccn2Cc2ccncc2)C1` (stereo not given) yielded a Percent Effect of -4.62%.
With `Cc1cnc(CN(C)C2CCN(CC(=O)Nc3nncs3)C2)o1` (stereo not given) the Percent Effect was 3.17%.
For `COCCCN1CCC(NC(=O)C(C)C)CC1`, the Percent Effect was -2.37%.
In the case of `Cc1ccc(-c2ncc(C(=O)NCCNC(=O)C(C)C)s2)c(C)c1`, the Percent Effect is reported as 2.19%.
`CC(=O)N1CCCN(C(=O)CCc2c(C)noc2C)CC1` showed a Percent Effect of -5.26%.
In the case of `O=C(c1ncccn1)N1C[C@H]2CCC[C@@]2(COCC2CCOCC2)C1`, the Percent Effect is reported as -6.49%.
`COc1ccc(CNC(=O)NC2CCC(O)CC2)c(C(F)(F)F)c1` (stereo not given) was tested, and the Percent Effect was 2.84%.
In the case of `Cc1nc(C)n(CC2CCCN(Cc3nnc(-c4ccco4)o3)C2)n1` (stereo not given), the Percent Effect is reported as -2.25%.
`c1cncc(COCC2CN(Cc3ccco3)Cc3ccnn3C2)c1` (stereo not given) gave a Percent Effect of 1.51%.
`Cc1ccc(C)c(C(NC(=O)C2CC2)c2cccnc2)c1` (stereo not given) showed a Percent Effect of -0.277%.
`CNS(=O)(=O)Cc1ccc(CNC(=O)c2cccc(C)n2)cc1` showed a Percent Effect of -1.85%.
Work on `COc1ccc(C2CCCN2S(=O)(=O)N(C)CC(C)C)cc1` (stereo not given) yielded a Percent Effect of 1.67%.
`Cc1ccc(CN2CC[C@H]3C[C@@H](c4nc(C5CC5)cs4)O[C@@H]3C2)o1` gave a Percent Effect of 11.7%.
With `O=C(c1ccc(Br)s1)N1CCN(Cc2ccc(OC(F)(F)F)cc2)CC1` the Percent Effect was -3.13%.
Work on `CN1CCC(Oc2ccc(NC(=O)c3cccc(Cl)c3)cc2)CC1` yielded a Percent Effect of -0.327%.
In the case of `CC(C)C(NC(=O)NCC1(CO)CC1)c1nnc2n1CCC2` (stereo not given), the Percent Effect is reported as -3.28%.
`CN(C)S(=O)(=O)c1ccc(CN2CCCC2c2ccc[nH]2)o1` (stereo not given) gave a Percent Effect of -3.62%.

The compounds below were run against Shiga toxin 2 (Escherichia coli O157:H7) (UniProt P09385+P09386) (assay: E. coli 0.157:H7 Shiga Toxin SOP - stx2 screening assay). Details: 30 µM.
Format: functional
Parameters: scale not given: direction of the effect not stated beside the values
`O=C(COCc1ccccc1Cl)N1CCCC(n2cccn2)C1` (stereo not given) gave a Percent Effect of 20%.
`O=C(c1cc(C2CC2)[nH]n1)N1CCN(Cc2ccsc2)CC1` was tested, and the Percent Effect was -27.3%.
`CCn1ccnc1-c1nc2cc(S(=O)(=O)N3CCCC3)ccc2n1C` was tested, and the Percent Effect was -15.7%.
For `CC(C)c1ccc(C(C)NC(=O)N2CCC(n3cncn3)CC2)cc1` (stereo not given), the Percent Effect was 3.93%.
With `CC(C)(C)C(=O)N1CCC2(COCc3cnc(N4CCOCC4)nc32)C1` (stereo not given) the Percent Effect was -15.4%.
Compound `NC(=O)c1ccc(S(=O)(=O)NC2CCN(Cc3ccccc3)C2=O)cc1` (stereo not given) has a Percent Effect of 5.52%.
`CC(=O)c1ccc(N2CCC(CO)(CCOc3ccccc3)CC2)nc1` was tested, and the Percent Effect was -31.2%.
`Cc1ccoc1C(=O)N1CC[C@H]2OCC[C@@]2(COCc2ccncc2)C1` showed a Percent Effect of -14.8%.
With `Cc1nc(COc2ccc(CNCC3CN(C)CCO3)cc2)cs1` (stereo not given) the Percent Effect was -13.8%.
For `CC(C)(C)C(=O)N1CCCC1c1nc(O)cc(-c2ccccn2)n1` (stereo not given), the Percent Effect was 5.71%.
`COc1ccc(CN2C[C@@H]3OCCN(CC4CCCO4)[C@@H]3C2)cc1` (stereo not given in full) showed a Percent Effect of -4.29%.
Compound `COc1ncccc1CNC(=O)NC1CCOc2ccccc21` (stereo not given) has a Percent Effect of -19.2%.
For `CCN1CC(C(=O)NC(C)(C)CC(C)(C)C)CC1=O` (stereo not given), the Percent Effect was -6.14%.
In the case of `O=C1CC2(CCCNC2)C(=O)N1Cc1ccc(F)cc1` (stereo not given), the Percent Effect is reported as -4.45%.
With `COc1cc(C)sc1C(=O)N1CCC(Nc2cccnc2)CC1` the Percent Effect was -50.2%.
Work on `O=C(O)c1nnn(Cc2cccc(C(F)(F)F)c2)c1-c1cccnc1` yielded a Percent Effect of -46.6%.
`Cc1nc(C)n(C2CCCN(C(=O)c3cc(C(N)=O)cs3)C2)n1` (stereo not given) gave a Percent Effect of -13.1%.
For `CN(Cc1nccn1CC(F)(F)F)C(=O)c1ccc(F)c(F)c1`, the Percent Effect was 0.723%.
`CC(C)(C)c1ncc2c(n1)CN(C(=O)c1ccncc1)C2` gave a Percent Effect of -10.4%.
In the case of `NCc1cn(-c2ccccc2C(=O)NCc2ccccc2)cn1`, the Percent Effect is reported as -5.86%.
Work on `Cc1cnn(CCCNC(=O)N2CCCCC(N3CCCC3)C2)c1` (stereo not given) yielded a Percent Effect of 22.3%.
With `COc1cccc(CN2CCCC3(CCN(C(=O)[C@H]4CCCO4)C3)C2)c1` (stereo not given in full) the Percent Effect was 5.38%.
Work on `c1csc(CN2CCOCC3(CCN(C4CCOCC4)C3)C2)n1` (stereo not given) yielded a Percent Effect of -7.95%.
With `O=C(NC1CCCC1)N1CCCC(c2nccn2Cc2ccncc2)C1` (stereo not given) the Percent Effect was 12.8%.
For `Cc1cnc(CN(C)C2CCN(CC(=O)Nc3nncs3)C2)o1` (stereo not given), the Percent Effect was -13.8%.
`COCCCN1CCC(NC(=O)C(C)C)CC1` gave a Percent Effect of -36.2%.
For `Cc1ccc(-c2ncc(C(=O)NCCNC(=O)C(C)C)s2)c(C)c1`, the Percent Effect was 11.7%.
Work on `CC(=O)N1CCCN(C(=O)CCc2c(C)noc2C)CC1` yielded a Percent Effect of 2.24%.
Compound `O=C(c1ncccn1)N1C[C@H]2CCC[C@@]2(COCC2CCOCC2)C1` has a Percent Effect of -2.7%.
For `COc1ccc(CNC(=O)NC2CCC(O)CC2)c(C(F)(F)F)c1` (stereo not given), the Percent Effect was 3.3%.
`Cc1nc(C)n(CC2CCCN(Cc3nnc(-c4ccco4)o3)C2)n1` (stereo not given) was tested, and the Percent Effect was -19.8%.
`c1cncc(COCC2CN(Cc3ccco3)Cc3ccnn3C2)c1` (stereo not given) gave a Percent Effect of -12.8%.
Work on `Cc1ccc(C)c(C(NC(=O)C2CC2)c2cccnc2)c1` (stereo not given) yielded a Percent Effect of -13.4%.
For `CNS(=O)(=O)Cc1ccc(CNC(=O)c2cccc(C)n2)cc1`, the Percent Effect was -5.04%.
`COc1ccc(C2CCCN2S(=O)(=O)N(C)CC(C)C)cc1` (stereo not given) was tested, and the Percent Effect was -7.35%.
Compound `Cc1ccc(CN2CC[C@H]3C[C@@H](c4nc(C5CC5)cs4)O[C@@H]3C2)o1` has a Percent Effect of -16.4%.
`O=C(c1ccc(Br)s1)N1CCN(Cc2ccc(OC(F)(F)F)cc2)CC1` was tested, and the Percent Effect was -21.7%.
For `CN1CCC(Oc2ccc(NC(=O)c3cccc(Cl)c3)cc2)CC1`, the Percent Effect was -51%.
`CC(C)C(NC(=O)NCC1(CO)CC1)c1nnc2n1CCC2` (stereo not given) gave a Percent Effect of 19.7%.
In the case of `CN(C)S(=O)(=O)c1ccc(CN2CCCC2c2ccc[nH]2)o1` (stereo not given), the Percent Effect is reported as 8.06%.
